From PubChem BioAssay AID1671187 (National Center for Advancing Translational Sciences (NCATS), 2021)
The other results are listed elsewhere or left out. Results filed as inconclusive are left out. Calls of active or inactive are those of the source. The call rests on the fitted dose curve; in most records, active means well fitted inhibition curve with a large enough effect; inconclusive means small, poorly fitted or top-dose-only effect; inactive means flat fitted curve, though single readings scatter.

These compounds were tested against Alanine aminotransferase 2 (Homo sapiens) (UniProt Q8TD30) (assay: Confirmatory qHTS assay for inhibitors of Glutamate pyruvate transaminase 2 (GPT2)). Conditions: GPT2 enzyme, coupled Amplex Red pyruvate fluorescence.
Chain of Alanine aminotransferase 2 (Homo sapiens) (Q8TD30 whole entry, looked up): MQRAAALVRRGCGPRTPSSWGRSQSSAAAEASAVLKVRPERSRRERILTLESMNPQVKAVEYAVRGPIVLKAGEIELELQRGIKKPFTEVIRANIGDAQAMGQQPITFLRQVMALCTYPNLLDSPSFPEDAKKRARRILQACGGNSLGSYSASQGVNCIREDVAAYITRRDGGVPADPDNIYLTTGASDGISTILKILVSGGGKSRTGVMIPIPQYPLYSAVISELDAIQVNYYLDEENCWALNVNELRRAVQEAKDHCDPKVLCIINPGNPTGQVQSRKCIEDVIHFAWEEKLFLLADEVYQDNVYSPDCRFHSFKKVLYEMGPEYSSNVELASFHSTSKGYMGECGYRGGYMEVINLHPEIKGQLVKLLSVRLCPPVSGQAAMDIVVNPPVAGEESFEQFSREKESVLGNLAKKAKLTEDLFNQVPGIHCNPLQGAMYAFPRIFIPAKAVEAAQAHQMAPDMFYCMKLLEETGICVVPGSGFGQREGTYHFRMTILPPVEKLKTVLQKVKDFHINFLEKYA
Method: Assay Provider: Zhenghe John Wang Ph.D. Case Western Reserve University, Cleveland OH Glutamate pyruvate transaminase 2 (GPT2) catalyzes the reversible transamination of glutamate and pyruvate to provide a-ketoglutarate and alanine. We have optimized an assay for GPT2 enzymatic activity that couples pyruvate formation to detection of fluorescence using an established pyruvate oxidase/horseradish peroxidase / Amplex Red system. Screening conditions were 250uM a-KG, 2mM L-alanine, and 0.006 ng/uL GPT2 in 4 uL of solution; 2 uL of Amplex reaction mix (outlined below) were added so that final concentrations of Amplex reagents in 6 uL were 0.2mM ThPP, 0.2U/mL PO, 1 U/mL HRP, and 15 uM Amplex.
NOTE: The volume of GPT2 in the system depended on the activity of it. The activity could be different in every batch. Batch testing the GPT2 activity was done prior to the assay. Full plate assay with automation as the following protocol: 1. Dispense 2ul of GPT2 enzyme (0.012 ng/ul) into columns 3-48, 2ul of GPT2 buffer (ddH2O with 110mM KCl, 10mM NaCl, 2mM MgCl2, 20mM HEPEs, 0.01% tween-20, 0.1% BSA, 5mM DTT ) into columns 1-2 as a positive control. 2. […] Read at Tecan: Excitation filter 560(10) nm, Emission filter 590 (10) nm Reagents preparation: 1. […]
`CNC(=O)c1ccccc1Nc1nc(Nc2ccc(N3CCOCC3)cc2OC)ncc1Cl` was tested, and the Potency was 1.72 µM (active). With `CN1CCOc2c(C(=O)NCCN3CCNC3=O)cc(Nc3cccnc3)cc21` the Potency was 4.98 µM (active).
